Results as given in PubChem BioAssay (NCI).
This is part of a sample that, as a whole, favours compounds with a hit. Of some 83,000 tested, about 20% had one in any assay.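 A percent growth of 40 corresponds to 60% growth inhibition; 0 means no net growth; -100 means all cells died. Active threshold: below 10.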 Values without a mark were called inactive. Active and inactive are the calls of the source.

Experiments:
Assay in all cases: NCI-60 one-dose screen, 48 h (100 = growth as untreated, 0 = no growth, -100 = all killed)
Details in all cases: 10 µM
SN12C renal = tested on: SN12C renal
UO-31 renal = tested on: UO-31 renal
TK-10 renal = tested on: TK-10 renal
ACHN renal = tested on: ACHN renal
CAKI-1 renal = tested on: CAKI-1 renal
A498 renal = tested on: A498 renal
CCRF-CEM leukemia = tested on: CCRF-CEM leukemia
MOLT-4 leukemia = tested on: MOLT-4 leukemia
SR leukemia = tested on: SR leukemia
RPMI-8226 leukemia = tested on: RPMI-8226 leukemia
OVCAR-8 ovarian = tested on: OVCAR-8 ovarian
OVCAR-5 ovarian = tested on: OVCAR-5 ovarian
OVCAR-4 ovarian = tested on: OVCAR-4 ovarian
SK-OV-3 ovarian = tested on: SK-OV-3 ovarian
IGROV1 ovarian = tested on: IGROV1 ovarian
OVCAR-3 ovarian = tested on: OVCAR-3 ovarian
HS 578T breast = tested on: HS 578T breast
NCI/ADR-RES ovarian = tested on: NCI/ADR-RES ovarian
T-47D breast = tested on: T-47D breast
EKVX NSCLC = tested on: EKVX NSCLC

SMILES | growth (SN12C renal) | growth (UO-31 renal) | growth (TK-10 renal) | growth (ACHN renal) | growth (CAKI-1 renal) | growth (A498 renal) | growth (CCRF-CEM leukemia) | growth (MOLT-4 leukemia) | growth (SR leukemia) | growth (RPMI-8226 leukemia) | growth (OVCAR-8 ovarian) | growth (OVCAR-5 ovarian) | growth (OVCAR-4 ovarian) | growth (SK-OV-3 ovarian) | growth (IGROV1 ovarian) | growth (OVCAR-3 ovarian) | growth (HS 578T breast) | growth (NCI/ADR-RES ovarian) | growth (T-47D breast) | growth (EKVX NSCLC)
CCC(=O)N1C/C(=C/c2ccc(Br)cc2)C(=O)/C(=C/c2ccc(Br)cc2)C1 | -48.8% (active) | -95.9% (active) | -31.2% (active) | -54.9% (active) | -25.9% (active) | -66.4% (active) | -12% (active) | -15.1% (active) | -35.6% (active) | -28.2% (active) | -7.14% (active) | -22.8% (active) | -0.254% (active) | -30.6% (active) | -67.6% (active) | -62.6% (active) | 9.3% (active) | 10.2% | 13% | 
COc1cc(Nc2ccnc(NCCCNc3ccnc4cc(Cl)ccc34)n2)cc(OC)c1 | 22.6% | -74.8% (active) | -63.4% (active) | -58.1% (active) | -3.88% (active) | 14.9% | -5.06% (active) | -39.6% (active) | -21.6% (active) | -45.3% (active) | 3.57% (active) | 44.7% | 2.29% (active) | 14.7% | 27.2% | -58.3% (active) | -53.1% (active) | 50.7% | -63.1% (active) | 
Cc1cc(C)c(NC(=O)c2sc3nc4c(cc3c2N)C(=O)CCC4)c(C)c1 |  | 56.9% | 44.8% | 55.3% | -22.2% (active) | -7.37% (active) | 22.1% | 43% | 10.5% | 31.8% | 45.6% |  |  | 10.4% | 35.4% | 13.2% | 17.7% | -8.04% (active) | 40.6% | 54.4%
C#Cc1ccc(-n2c(/C=C/c3cc(OC)cc(OC)c3)nc3ncccc3c2=O)cc1 | 81.8% | 87.6% | 81.6% | 67.1% | 95.8% | 91.9% | 69% | 58.3% | 44.8% | 25.1% | 66.8% | 129% | 60.2% | 68.1% | 91.9% | 76.4% | 88% | 77.1% | 71.8% | 
O=C(Nc1cccc(-n2cc(-c3ccncc3)c(-c3cc(O)cc(Cl)c3)n2)c1)c1ccc(N2CCOCC2)c(C(F)(F)F)c1 | 46.4% | 3.98% (active) | 70.3% | 20.7% | 14.8% | 72.7% | 13.1% | -29.7% (active) | -12.4% (active) | -3.77% (active) | 22.7% | 81.4% | 77.1% | 50.7% | 44.3% | 36.4% | 17.9% | 35% | 29.3% | 
Fc1cc(C(F)(F)F)ccc1-c1cncnc1NC1CCCCCC1 | 89.7% | 79.9% | 113% | 91.5% | 85.5% | 49.6% | 91.2% | 98.1% | 118% | 76.1% | 87.1% | 106% | 85.3% | 101% | 96.8% | 109% | 102% | 91.4% | 91.8% | 
CCCC#CCN(CC)CC | 95.8% | 83.5% | 99.2% | 106% | 88.2% | 105% | 95% | 109% | 101% | 105% | 100% | 112% | 104% | 107% | 110% | 117% | 105% | 114% | 108% | 
CC1(C)Cc2c(sc3ncn4nc(-c5ccc(O)cc5)nc4c23)CO1 | 63.5% | 44.3% | 56.4% | 67.6% | 76.7% | -9.39% (active) | 70.5% | 69.4% | 22.8% | 57.7% | 58.5% | 86.6% | 64.1% | 79.8% | 75.5% | 86.5% | 65.3% | 64.7% | 48.7% | 
COc1cc2c(cc1OCCCN1CCN(c3ncnc4ccccc34)CC1)N=CC1CCCN1C2=O (stereo not given) | 3.4% (active) |  | -7.43% (active) | 2.77% (active) | -12.1% (active) |  | -45.8% (active) | -44.3% (active) | -43.4% (active) |  | -54.7% (active) | 17.7% | 4.86% (active) |  | -28.9% (active) | -35.2% (active) | -57.6% (active) | 15.9% | 25% | -38.6% (active)
COc1cc2c(cc1OCCCCCCN1CCN(CC(=O)Nc3ccc(Cl)cc3C(=O)c3ccccc3Cl)CC1)N=CC1CCCN1C2=O (stereo not given) | -90.2% (active) |  | -98.8% (active) | -100% (active) | -98.8% (active) |  | -66.3% (active) | -64% (active) | -70.2% (active) |  | -81.7% (active) | -74.4% (active) | -88.9% (active) | -90.2% (active) |  | -91.9% (active) | -83.5% (active) | -60.8% (active) | -57.8% (active) | -93.2% (active)
O=C(CCCCC[P+](c1ccccc1)(c1ccccc1)c1ccccc1)NC(COC(=O)C(Cl)Cl)(COC(=O)C(Cl)Cl)COC(=O)C(Cl)Cl | 96.8% | 94% | 87.4% | 113% | 107% | 89.7% | 88.7% | 97.6% | 88.8% | 83.3% | 95% | 98.6% | 100% | 94.3% | 100% | 103% | 110% | 114% | 90.8% | 
CSCCCNC(=O)c1ccc2c(c1)/C(=C/c1[nH]c(C)cc1C)C(=O)N2 | 22% | 9.33% (active) | 29.4% | 0.349% (active) | 9.54% (active) | -25.9% (active) | 52.2% | 29.1% | 10.7% | 19.7% | 32.6% | 35.9% | 27.6% | 20.5% | -12.5% (active) | 45% | -13.5% (active) | 42.9% | 44.5% | 
COc1cc(NC(=O)CCSc2nc3ccc(C)cc3c(=O)n2Cc2ccccc2)cc(OC)c1OC | 89.5% | 71.2% | 96.1% | 53.3% | 65.1% | 77.6% | 105% | 103% | 95.3% | 83.8% | 29.9% | 94.2% | -32.1% (active) | 30.2% | 110% | 67.9% | 6.72% (active) | 83.8% | 65.6% | 
COc1ccc(-c2nsc3c2NC(=O)CC3c2ccc(F)cc2)cc1 (stereo not given) | 51.6% | 48.7% | 38.5% | 47.1% | 24.3% | 53.8% | 45.3% | 21.7% | 3.34% (active) | 39.6% | 46.1% | 40.3% | 90.8% | 35.2% | 56.2% | 23.9% | 66.6% | 5.04% (active) | 22.2% | 
O=C1/C(=C\c2ccc(Cl)cc2)CN(C(=O)c2ccccc2)C/C1=C\c1ccc(Cl)cc1 | 36.8% | 2.38% (active) | 94.7% | 47.4% | 32.4% | 84.2% | 11.2% | 21.5% | -20.1% (active) | -25% (active) | 4.04% (active) | 83.8% | 36% | 59.3% | 4.31% (active) | -8.04% (active) | 5.5% (active) | 28.3% | 67.2% | 
Cc1cs/c(=N\NC(=O)c2cc(-c3cc4ccccc4o3)nn2-c2ccccc2)n1-c1ccccc1 | 96.7% |  |  |  | 100% |  | 75.7% | 75% | 76.9% |  | 90.8% | 107% | 82.1% |  | 2.32% (active) | 67% | 49.7% | 87.1% | 69.6% | 72.4%
Nc1c(C(=O)Nc2ccccc2)sc2nc3c(cc12)C(O)CCC3 (stereo not given) | 39.6% | 49.4% | 69.8% | 48.2% | 41.4% | -10.1% (active) | 14.2% | 11.9% | 7.36% (active) | 11.6% | 31% | 57.1% | 61.3% | 18.7% | 29.4% | -19.1% (active) | 39.6% | 11.6% | 53.9% | 
